NS1 inh: qHTS Assay for Inhibitors of Influenza NS1 Protein Function; hit rate 0.4% among 270,000; Potency, µM (top dose mostly 46.1 µM); calls by dose curve; note: actives are rising curves; nearly all actives have a fitted effect of over 50% in size
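OD600 was taken as the measure of yeast growth restored by compound in an NS1-expressing S. cerevisiae strain. Cells had been washed out of glucose medium and diluted 1:100 into galactose -URA medium, pH 6.0.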
Shiga inhibitor: A qHTS for Small Molecule Inhibitors of Shiga Toxin. Vero cells, Shiga toxin protein synthesis inhibition reporter. inhibition, % at 38.7 µM. hit rate 9.2% among 290,000; in the data active = inhibition mostly above about 28%, no sharp cut-off; inactive = mostly below about 43%
Tb PYK inh: qHTS of Trypanosoma Brucei Inhibitors; hit rate 0.12% among 410,000; pyruvate kinase (Trypanosoma brucei), Q57TT1; TbPYK enzyme, Kinase-Glo Plus ATP luminescence, 45 min; Potency, µM (highest dose often 76.8 µM), usual class: inhibitors; note: nearly all actives have a fitted effect of over 50% in size
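Quantitative HTS: titrated library compounds versus trypanosomal pyruvate kinase in TEA buffer (pH 7.2) containing KCl, MgCl2, BSA and Tween-20. Reactions were initiated with ADP, 130 uM final. Kinase-Glo Plus luminescence was read after 45 min at RT.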
LmPK inh: qHTS Assay for Inhibitors of Leishmania Mexicana Pyruvate Kinase (LmPK). Potency, µM (highest dose often 57.5 µM), usual class: inhibitors. purified LmPK, Kinase-Glo ATP luminescence, 1 h. hit rate 0.37% among 290,000. Q27686
Target sequence (Q27686 whole entry, looked up): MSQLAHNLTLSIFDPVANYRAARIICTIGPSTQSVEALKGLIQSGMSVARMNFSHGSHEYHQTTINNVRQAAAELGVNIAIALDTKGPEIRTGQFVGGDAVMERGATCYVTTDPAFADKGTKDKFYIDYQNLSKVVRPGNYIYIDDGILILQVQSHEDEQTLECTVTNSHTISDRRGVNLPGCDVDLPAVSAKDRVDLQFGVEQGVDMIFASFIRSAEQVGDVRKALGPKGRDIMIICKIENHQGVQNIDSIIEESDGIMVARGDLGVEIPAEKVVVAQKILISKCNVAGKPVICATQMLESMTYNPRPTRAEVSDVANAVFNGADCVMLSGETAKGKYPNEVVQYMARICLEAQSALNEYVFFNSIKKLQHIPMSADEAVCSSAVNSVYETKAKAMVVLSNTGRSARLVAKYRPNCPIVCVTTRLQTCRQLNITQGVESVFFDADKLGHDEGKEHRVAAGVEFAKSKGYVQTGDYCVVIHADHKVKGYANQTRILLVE
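Purified LmPK (0.1 nM) converted ADP (0.1 mM) to ATP with PEP (0.5 mM) in imidazole buffer pH 7.2 with KCl and MgCl2, 1 h at room temperature. ATP was read by Kinase-Glo luminescence; data normalized to uninhibited and no-enzyme controls.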
CHX counter: Cycloheximide Counterscreen for Small Molecule Inhibitors of Shiga Toxin; cell reporter, cycloheximide protein synthesis inhibition counterscreen; hit rate 12% among 300,000; max response, %; AID 2314, 2010; in the data active = max response mostly above about 13%, no sharp cut-off; inactive = mostly below about 14%; note: read at 38.3 µM for the half of the compounds with a filed dose
SARS PLP yeast: qHTS of Yeast-based Assay for SARS-CoV PLP; hit rate 0.19% among 330,000; S. cerevisiae expressing SARS-CoV PLpro, growth rescue; Potency, µM (series often up to 32.9 µM), hits mostly activators; calls by dose curve; note: nearly all actives have a fitted effect of over 55% in size
Hits are given with their value. Only a selection was taken, and hits are over-represented in it overall. Unless noted, calls come from the whole dose curve; as a rule, active = well fitted curve in the direction sought with a large enough effect; inconclusive = small, poorly fitted or top-dose-only effect, or another doubt; inactive = no such curve, though single readings can be large; an effect the other way counts as inactive or inconclusive.

`COc1ccc(NC(=O)/C(=C\c2ccc3c(c2)OCO3)NC(C)=O)cc1` gave NS1 inh inactive, Shiga inhibitor 66.5, Tb PYK inh inactive, LmPK inh inactive, CHX counter 59.0 and SARS PLP yeast inactive.
Screening O=C(c1ccc2c(c1)OCO2)N1CCCc2ccccc21 returned NS1 inh inactive, Shiga inhibitor 73.7, Tb PYK inh inactive, LmPK inh inactive, CHX counter 39.7 and SARS PLP yeast inactive.
Cn1c(CN2CCCCC2)nc2cc(NC(=O)c3cccs3)ccc21 was read as NS1 inh inactive, Shiga inhibitor 43, Tb PYK inh inactive, LmPK inh inactive, CHX counter 28 and SARS PLP yeast inactive.
For O=C1c2ccccc2C(=O)N1CCOCCN1C(=O)c2ccccc2C1=O the results were NS1 inh inactive, Shiga inhibitor inactive, Tb PYK inh inactive, LmPK inh inactive, CHX counter inactive and SARS PLP yeast inactive.
`O=C(NCCCCc1ccccc1)c1ccccc1F` gave NS1 inh inactive, Shiga inhibitor inactive, Tb PYK inh inactive, LmPK inh inactive, CHX counter 16.6 and SARS PLP yeast inactive.
`CCOC(=O)CSC1=Nc2ccccc2C2=NC(CCC(=O)NCc3ccc(OC)cc3)C(=O)N12` (configuration not stated) gave Tb PYK inh inactive.
CCOc1cc(/C=N/NC(=O)c2ccc3c(c2)OCCO3)cc(Br)c1O was read as NS1 inh inactive, Shiga inhibitor 76.9, Tb PYK inh inactive, LmPK inh inactive, CHX counter 12.2 and SARS PLP yeast inactive.
For COc1ccc(C2=NN(CN3C(=O)C(=O)c4ccccc43)C(c3ccc(OC)cc3)C2)cc1 (configuration not stated) the results were NS1 inh inactive, Shiga inhibitor 131.2, Tb PYK inh inactive, LmPK inh inactive, CHX counter 75.8 and SARS PLP yeast inactive.
For CCCNC(=O)C1CC(c2ccccc2C(F)(F)F)=NO1 (configuration not stated) the results were Tb PYK inh inactive and SARS PLP yeast inactive.
COC(=O)c1ccc(CSC2=NCCS2)cc1 was read as NS1 inh inactive, Shiga inhibitor 79, Tb PYK inh inactive, LmPK inh inactive, CHX counter 61 and SARS PLP yeast inactive.
`CCC1CN(C(=O)N2CCC(C(=O)NCCCc3ccccc3)CC2)c2ccccc2O1` (configuration not stated) gave Tb PYK inh inactive.
Screening COCOc1ccc(-c2ncc(OC)nc2NC(=O)c2ccsc2)cc1 returned Tb PYK inh inactive.
`CC(C)(C)C1CCC(=NNC(=O)c2cc3c(s2)CCCC3)CC1` (configuration not stated) gave NS1 inh inactive, Shiga inhibitor inactive, Tb PYK inh inactive, LmPK inh inactive, CHX counter inactive and SARS PLP yeast inactive.
For CC(=O)Nc1nc(-c2ccc(Br)s2)cs1 the results were NS1 inh inactive, Shiga inhibitor 63, Tb PYK inh inactive, LmPK inh inactive, CHX counter 25 and SARS PLP yeast inactive.
`Cn1c(Cc2nc3ccccc3n2C)nc2ccccc21` gave Tb PYK inh inactive and SARS PLP yeast inactive.
CN(C)CCNc1nc2c(c(=O)n(C)c(=O)n2C)n1C was read as NS1 inh inactive.
`COc1cc(CNC(=O)c2cccc(COc3ccc(Cl)cc3)c2)cc(OC)c1` gave NS1 inh inactive, Shiga inhibitor 113, Tb PYK inh inactive, LmPK inh inactive, CHX counter 52 and SARS PLP yeast inactive.
Screening COc1ccc(/C=C/C(=O)NC2=NCCS2)cc1OC returned NS1 inh inactive, Shiga inhibitor 69.7, Tb PYK inh inactive, LmPK inh inactive, CHX counter 37.8 and SARS PLP yeast inactive.
COc1ccc(N=C2SC(CC(=O)Nc3cccc(Cl)c3)C(=O)N2Cc2ccco2)cc1 (configuration not stated) was read as NS1 inh inactive, Shiga inhibitor 16, Tb PYK inh inactive, LmPK inh inactive, CHX counter 37 and SARS PLP yeast inactive.
`CC1OC(COCc2ccccc2)Cc2[nH][nH]c(=O)c21` (configuration not stated) gave Tb PYK inh inactive.
Screening CC(C)c1cc(C(=O)NNC(=S)NC2CCCCC2)cs1 returned NS1 inh inactive, Shiga inhibitor 51, Tb PYK inh inactive, LmPK inh inactive, CHX counter 32 and SARS PLP yeast inactive.
COc1cccc(-c2nnc3sc(-c4ccccc4)nn23)c1 was read as NS1 inh inactive, Shiga inhibitor inactive, Tb PYK inh inactive, LmPK inh inactive, CHX counter inactive and SARS PLP yeast inactive.
`Cc1nc(NC(=S)NC(=O)c2cncc(Br)c2)ccc1Br` gave NS1 inh inactive, Shiga inhibitor inactive, Tb PYK inh inactive, LmPK inh inactive, CHX counter inactive and SARS PLP yeast inactive.
CCOC(=O)Cn1nnc(-c2ccc(SC)cc2)n1 was read as NS1 inh inactive, Shiga inhibitor 67, Tb PYK inh inactive, LmPK inh inactive, CHX counter 47 and SARS PLP yeast inactive.
`Cc1cc(N2CCN(C(=O)c3ccco3)CC2)n2ncc(-c3ccccc3)c2n1` gave NS1 inh inactive, Shiga inhibitor 64.2, Tb PYK inh inactive, LmPK inh inactive, CHX counter 31.4 and SARS PLP yeast inactive.
For COc1ccc(CC(=O)NNc2ncnc3c2cnn3-c2ccc(C)cc2)cc1OC the results were NS1 inh inactive, Shiga inhibitor inactive, Tb PYK inh inactive, LmPK inh inactive, CHX counter 15 and SARS PLP yeast inactive.
Screening CN(C)C[C@H]1CCC[C@@H](CN(C)C)C1=O returned NS1 inh inactive.
Screening COc1ccc(Cl)cc1NC(=S)NCc1ccccn1 returned NS1 inh inactive, Shiga inhibitor inactive, Tb PYK inh inactive, LmPK inh inactive, CHX counter inactive and SARS PLP yeast inactive.
COc1ccccc1OCCCC(=O)Nc1nccs1 was read as NS1 inh inactive, Shiga inhibitor 89, Tb PYK inh inactive, LmPK inh inactive, CHX counter 52 and SARS PLP yeast inactive.
Screening O=C(N/N=C/c1ccoc1)c1ccccc1F returned NS1 inh inactive, Shiga inhibitor 90, Tb PYK inh inactive, LmPK inh inactive, CHX counter 75 and SARS PLP yeast inactive.
For COCCC1CCCCN1C(=O)c1ccc2nc(Cc3ccccc3F)oc2c1 (configuration not stated) the results were NS1 inh inactive, Shiga inhibitor 97, Tb PYK inh inactive, LmPK inh inactive, CHX counter 61 and SARS PLP yeast inactive.
For COc1ccc(NC(=O)C2=C(C)Nc3ncnn3C2c2sccc2C)cc1 (configuration not stated) the results were Tb PYK inh inactive.
`C/C(=N\NC(=O)Nc1ccccc1)c1ccc2ccccc2c1` gave NS1 inh inactive, Shiga inhibitor inactive, Tb PYK inh inactive, LmPK inh inactive, CHX counter inactive and SARS PLP yeast inactive.
For Nc1c(C(=O)Nc2ccc(Cl)c(Cl)c2)sc2nc(-c3cccnc3)ccc12 the results were NS1 inh inactive, Shiga inhibitor inactive, LmPK inh inactive, CHX counter inactive and SARS PLP yeast inactive.
